Data on 8 compounds can be found in PubChem BioAssay (NCI).

Holding throughout (assay): NCI-60 one-dose screen, 48 h (100 = growth as untreated, 0 = no growth, -100 = all killed)
Conditions in all cases: 10 µM unless noted

Assay [1] has as its system DU-145 prostate.
Assay [2] concerns K-562 leukemia.
Assay [3] deals with MALME-3M melanoma.
Assay [4] concerns MDA-MB-231 breast.
For assay [5], the system named is RXF 393 renal.
Assay [6] concerns SF-268 CNS.
In assay [7] the test system is SF-295 CNS.
Assay [8] relates to SF-539 CNS.
The test system of assay [9] is UACC-257 melanoma.
Assay [10] concerns M14 melanoma.
The test system of assay [11] is HCT-15 colon.
The test system of assay [12] is HT29 colon.
Assay [13] relates to SNB-75 CNS.
Assay [14] relates to SNB-19 CNS.
The test system of assay [15] is U251 CNS.
Assay [16] has as its system PC-3 prostate.
Assay [17] concerns SK-MEL-5 melanoma.
For assay [18], the system named is UACC-62 melanoma.
In assay [19] the test system is LOX IMVI melanoma.
Assay [20] relates to SK-MEL-28 melanoma.

This is part of a sample that, as a whole, favours compounds with a hit. Of some 83,000 tested, about 20% had one in any assay.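 Compound tested at a single concentration for 48 hours in 96-well plates; a percent growth value below 10 was scored as active.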 A number with no mark means an inactive call. Calls of active or inactive are those of the source.

In the case of `CC1(C)CCC(S(=O)(=O)c2ccc3c(c2)/C(=N\O)c2cc(S(=O)(=O)N4CCC(O)(c5cccc(C(F)(F)F)c5)CC4)ccc2-3)CC1`, the growth is -83.8% (active) in [1]; -70.2% (active) in [2]; -79% (active) in assay [3]; -68.7% (active) in [4]; -85.4% (active) in assay [5]; -71.2% (active) in [6]. In addition, the growth in assay [7] was -64.8% (active); in assay [8] it was -82.1% (active); in assay [9] it was -69.9% (active); in assay [10], -74.8% (active); in assay [11] it was 16.3%; in assay [12], -80.1% (active). The growth was -98.2% (active) in assay [13]; -81.9% (active) in [14]; -98.6% (active) in [15]; -71.5% (active) in assay [16]; -92.7% (active) in [17]; -84.9% (active) in assay [18]. Further, the growth in [19] was -86.1% (active); in assay [20], -71.7% (active).
For `Cn1c(O)c(C=NCCN=Cc2c(O)n(C)c(=O)n(C)c2=O)c(=O)n(C)c1=O`, the growth in [1] is 110%; in assay [2] it was 34.5%; in [3], 90.4%; in [4], 101%; in assay [5] it was 111%; in assay [6] it was 105%. Further, the growth is 101% in assay [7]; 93.9% in assay [8]; 101% in assay [9]; 102% in [10]; 107% in assay [11]; 97.1% in [12]. The growth in [13] was 88.3%; in [14], 97.6%; in [15], 102%; in assay [16], 90.4%; in assay [17], 98.7%; in assay [18], 84.1%. Moreover, the growth is 93.2% in [19] and 109% in assay [20].
`C#Cc1cccc(Nc2ncnc3ccc(-c4cncc(NS(C)(=O)=O)c4)cc23)c1`: the growth in [1] was 28.3%; in assay [2], 37.2%; in [3] it was 33.2%; in assay [4] it was 23.7%; in [5], 7.78% (active); in [6] it was 24.1%. For the same compound, the growth was 37.6% in assay [7]; 17% in assay [8]; 37.4% in [9]; 47% in assay [10]; 55.9% in assay [11]; 20.7% in [12]. Also, the growth in assay [13] was 30.6%; in assay [14], 35.2%; in assay [15], 4.32% (active); in assay [16], 26.8%; in assay [17], -75.7% (active); in assay [18] it was 33.4%. Besides, the growth is 7.21% (active) in assay [19] and 41.4% in assay [20].
For the compound `O=C(Nn1c2c(sc1=NCc1ccccc1)C(=O)c1ccccc1C2=O)c1cc2ccc1CCc1ccc(cc1)CC2`, the growth was 88.8% in assay [1]; 48.8% in assay [2]; 5.52% (active) in assay [3]; 40.4% in assay [4]; 60.3% in assay [5]; 58.6% in assay [6]. Further, the growth was 94.8% in assay [7]; 87.5% in assay [8]; 52.6% in [9]; 19.3% in assay [10]; 55.3% in assay [11]; 99.6% in assay [12]. Besides, the growth in [13] is 33.9%; in assay [14] it was 74.1%; in [15], 70.7%; in [16] it was 57.8%; in assay [17], 51.3%; in assay [18], 66.4%. Moreover, the growth in [19] was 35.7%; in assay [20] it was 91.4%.
For `COC(=O)c1c2c(c(C)[n+]([O-])c1C)C(=O)C=C(NCc1ccc(OC)cc1)C2=O`, the growth in [1] is -83.7% (active); in assay [2] it was 0.821% (active); in [3] it was -97.4% (active); in assay [4], -6.3% (active); in assay [5], -32.7% (active); in [6], -22.4% (active). In addition, the growth in assay [7] was -62.5% (active); in [8], -80.7% (active); in assay [9], -77% (active); in assay [10] it was -84.6% (active); in [11], -43.9% (active); in [12], 3.5% (active). For the same compound, the growth in assay [13] was -97% (active); in [14] it was -73.8% (active); in [15] it was -45.7% (active); in assay [16] it was -6.9% (active); in [17], -96.6% (active); in assay [18], -75.1% (active). Further, the growth in assay [19] was -12% (active); in [20], -6.37% (active).
For `CCN(CC)CCSc1nc(-c2ccccc2)c(C#N)c(=O)[nH]1`, the growth was 112% in [1]; 129% in assay [2]; 140% in assay [3]; 116% in assay [4]; 118% in [5]; 102% in assay [6]. The growth was 105% in assay [7]; 100% in [8]; 111% in assay [9]; 111% in [10]; 117% in assay [11]; 142% in assay [12]. Moreover, the growth in assay [13] is 129%; in [14] it was 101%; in [15], 105%; in [16], 116%; in [17] it was 85.1%; in [18] it was 108%. Moreover, the growth is 99.9% in assay [19] and 110% in assay [20].
Consider `CCCCC[C@@H]1Cc2cc(O)c(C(=O)O)c3c2[C@H](C[C@]2(OC[C@@H](CC(=O)[C@@](C)(CC)C(=O)OC)[C@@H]2C)O3)O1`, for which the growth in assay [1] was 120%; in assay [2] it was 117%; in assay [3] it was 104%; in [4], 100%; in [5] it was 119%; in [6], 108%. Further, the growth in assay [7] is 121%; in assay [8], 100%; in assay [9], 87.6%; in [10] it was 119%; in assay [11] it was 91.6%; in assay [12], 116%. In addition, the growth in assay [13] was 96.9%; in [14] it was 94.3%; in [15] it was 103%; in assay [16], 106%; in assay [17], 108%; in assay [18], 88.9%. For the same compound, the results for the growth in assay [19] and in [20] were 103% and 118%, respectively.
Turning to `CCOC(=O)C(=Cc1cccc(Cl)c1)C(=O)OCC`, the growth in assay [1] was 28%; in assay [2] it was -11.1% (active); in assay [3], -27.5% (active); in [4] it was 1.37% (active); in [5], -27.8% (active); in assay [6], 26.4%. Besides, the growth in assay [7] is 77.2%; in [8], 9.28% (active); in assay [9], 26.1%; in assay [10] it was 11.9%; in assay [11] it was -51.1% (active); in assay [12], -62.5% (active). The growth in [13] was 35.3%; in [14], 51.5%; in assay [15], 26.6%; in assay [16] it was 25.2%; in assay [17], 53.5%; in [18] it was -9.18% (active). The growth was -65.1% (active) in assay [19] and -39% (active) in assay [20].
